Where a name gives a salt, the structure may show the parent alone.
Assays:
Details in all cases: incubation time: 27 h, anaerobic, 37 °C;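 for the amine columns active = adjusted P below 0.05 in both replicates with a change the same way and a mean fold change under 0.8 or over 1.25; inactive = the rest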
[1] = test system: Clostridium sporogenes DSM 1664; experiment: growth (OD595) fold change vs plate DMSO controls (fold change (ratio)); higher = more growth
Method in brief: (§1)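 The measure reported is growth, taken as fold change against the median of DMSO controls on the same plate. Anaerobic mGAM cultures in 96-well plates (27 h, 37 °C) were read at 595 nm, blank-subtracted, corrected for compound background using 20 µM compound solutions in water, and multiplied by a calibration factor of 5 to give OD. Any fold change above 1.5 became NA, and 2 biological replicates were averaged.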

Escherichia coli IAI1 [2] = experiment: as above
Method in brief: as §1

[3] = test system: Klebsiella aerogenes DSM 30053; experiment: as above
Method in brief: as §1

[4] = test system: Ruminococcus gnavus DSM 108212; experiment: as above
Method in brief: as §1

[5] = test system: Klebsiella aerogenes DSM 30053; experiment: fold change of Histamine concentration vs plate DMSO controls (fold change (ratio)); higher = more amine produced, active = hit call of the paper (significant change in both replicates, either direction)
Method in brief: (§2)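 In 80 µL wells, cultures of four gut bacterial strains in mGAM started at OD 0.1 before a 1:1 dilution and grew anaerobically at 37 °C for 27 h. Compounds were added to 20 µM final, except sweeteners at 50 µM final. After extraction of whole cultures with cold acetonitrile/methanol plus 0.1% formic acid and centrifugation, amines were measured by LC–triple-quadrupole MS in dynamic MRM mode against external calibration curves, with within-batch drift correction. Values give fold change over DMSO controls on the same plate, averaged across 2 biological replicates.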

[6] = test system: Clostridium sporogenes DSM 1664; experiment: fold change of Tryptamine concentration vs plate DMSO controls (fold change (ratio)); higher = more amine produced, active = hit call of the paper (significant change in both replicates, either direction)
Method in brief: as §2

[7] = test system: Ruminococcus gnavus DSM 108212; experiment: as above
Method in brief: as §2

Escherichia coli IAI1 [8] = experiment: fold change of Putrescine concentration vs plate DMSO controls (fold change (ratio)); higher = more amine produced, active = hit call of the paper (significant change in both replicates, either direction)
Method in brief: as §2

[9] = test system: Klebsiella aerogenes DSM 30053; experiment: as above
Method in brief: as §2

Escherichia coli IAI1 [10] = experiment: fold change of Cadaverine concentration vs plate DMSO controls (fold change (ratio)); higher = more amine produced, active = hit call of the paper (significant change in both replicates, either direction)
Method in brief: as §2

[11] = test system: Klebsiella aerogenes DSM 30053; experiment: as above
Method in brief: as §2

[12] = test system: Ruminococcus gnavus DSM 108212; experiment: fold change of 2-Phenylethylamine concentration vs plate DMSO controls (fold change (ratio)); higher = more amine produced, active = hit call of the paper (significant change in both replicates, either direction)
Method in brief: as §2

Compound | growth [1] | growth (Escherichia coli IAI1 [2]) | growth [3] | growth [4] | fold change of Histamine concentration [5] | fold change of Tryptamine concentration [6] | fold change of Tryptamine concentration [7] | fold change of Putrescine concentration (Escherichia coli IAI1 [8]) | fold change of Putrescine concentration [9] | fold change of Cadaverine concentration (Escherichia coli IAI1 [10]) | fold change of Cadaverine concentration [11] | fold change of 2-Phenylethylamine concentration [12]
N=C(N)Nc1ccc(C(=O)Oc2ccc3cc(C(=N)N)ccc3c2)cc1 [Nafamostat Mesylate] (20 µM) | 1.04 | 0.933 | 0.99 | 0.967 | 0.92 (inactive) | 0.959 (inactive) | 0.91 (inactive) | 1.04 (inactive) | 1.06 (inactive) | 1.04 (inactive) | 1.01 (inactive) | 0.948 (inactive)
NCCc1cc[nH]n1 [Betazole hydrochloride] (20 µM) | 1.01 | 0.989 | 1.03 | 1.02 | 0.96 (inactive) | 1 (inactive) | 1.04 (inactive) | 0.987 (inactive) | 1.02 (inactive) | 1 (inactive) | 1 (inactive) | 1.02 (inactive)
O=C(O)c1cc(=O)[nH]c(=O)[nH]1 [Orotic acid] (20 µM) | 1.11 | 0.979 | 1.01 | 1.22 | 0.955 (inactive) | 1.01 (inactive) | 0.967 (inactive) | 0.995 (inactive) | 1.01 (inactive) | 1.03 (inactive) | 0.993 (inactive) | 0.948 (inactive)
CC(=O)O[C@H]1C[C@@]2(C)[C@@H](C[C@@H](O)[C@H]3[C@@]4(C)CC[C@@H](O)[C@@H](C)[C@@H]4CC[C@@]32C)/C1=C(\CCC=C(C)C)C(=O)O [Fusidic acid sodium salt] (20 µM) | 0.00767 | 1.02 | 1.09 | 0.122 | 0.846 (inactive) | 0.0208 (active) | 0.102 (active) | 0.913 (inactive) | 0.963 (inactive) | 1 (inactive) | 1.02 (inactive) | 0.106 (active)
CCc1cc(C(N)=S)ccn1 [Ethionamide] (20 µM) | 1.09 | 1.05 | 1.03 | 0.995 | 0.962 (inactive) | 1 (inactive) | 1.02 (inactive) | 1.05 (inactive) | 1 (inactive) | 1 (inactive) | 1.02 (inactive) | 1.01 (inactive)
C[C@H]1C[C@H]2[C@@H]3CCC4=CC(=O)C=C[C@]4(C)[C@@]3(F)[C@@H](O)C[C@]2(C)[C@@]1(O)C(=O)CO [Betamethasone] (20 µM) | 1.02 | 1.02 | 1.13 | 1.11 | 0.976 (inactive) | 0.979 (inactive) | 1.01 (inactive) | 1.07 (inactive) | 1.01 (inactive) | 1.04 (inactive) | 1.02 (inactive) | 0.968 (inactive)
CC(=O)Oc1ccccc1C(=O)O [Acetylsalicylic acid] (20 µM) | 1.11 | 0.986 | 1.04 | 1.17 | 0.992 (inactive) | 1.03 (inactive) | 1.18 (inactive) | 0.992 (inactive) | 0.998 (inactive) | 0.93 (inactive) | 1.05 (inactive) | 1.18 (inactive)
COCC(=O)O[C@]1(CCN(C)CCCc2nc3ccccc3[nH]2)CCc2cc(F)ccc2[C@@H]1C(C)C [Mibefradil hydrochloride] (20 µM) | 1.05 | 0.996 | 1 | 0.967 | 0.954 (inactive) | 0.999 (inactive) | 0.925 (inactive) | 1.02 (inactive) | 1.01 (inactive) | 1.02 (inactive) | 1 (inactive) | 0.908 (inactive)
CCCCc1oc2ccc(NS(C)(=O)=O)cc2c1C(=O)c1ccc(OCCCN(CCCC)CCCC)cc1 [Dronedarone hydrochloride] (20 µM) | 0.948 | 1.09 | 1.02 | 0.895 | 0.99 (inactive) | 0.925 (inactive) | 0.8 (inactive) | 1.16 (inactive) | 1 (inactive) | 0.996 (inactive) | 1.01 (inactive) | 0.957 (inactive)
CC(C)OC(=O)CCC/C=C\C[C@@H]1[C@@H](CC[C@@H](O)CCc2ccccc2)[C@H](O)C[C@@H]1O [Latanoprost] (20 µM) | 0.975 | 1 | 0.984 | 1.44 | 1.11 (inactive) | 0.828 (inactive) | 0.542 (active) | 0.928 (inactive) | 1.04 (inactive) | 0.939 (inactive) | 1 (inactive) | 0.649 (inactive)
Nc1nc(O)c2ncn(CCC(CO)CO)c2n1 [Penciclovir] (20 µM) | 1.11 | 1.12 | 1.06 | 1.14 | 0.824 (inactive) | 1.07 (inactive) | 1.08 (inactive) | 1.08 (inactive) | 0.962 (inactive) | 0.996 (inactive) | 1.02 (inactive) | 1.12 (inactive)
Clc1ccc(C(Cn2ccnc2)OCc2c(Cl)cccc2Cl)c(Cl)c1 (centres undefined) [Isoconazole] (20 µM) | 0.999 | 0.858 | 0.862 | 0.0371 | 1 (inactive) | 0.846 (inactive) | 0.265 (active) | 1.01 (inactive) | 1.01 (inactive) | 0.966 (inactive) | 1 (inactive) | 0.289 (active)
COc1ccc(C(=O)c2ccccc2O)c(O)c1 [Dioxybenzone] (20 µM) | 0.846 | 0.791 | 0.972 | 0.955 | 0.962 (inactive) | 1 (inactive) | 0.977 (inactive) | 0.86 (inactive) | 0.985 (inactive) | 1.07 (inactive) | 0.996 (inactive) | 0.937 (inactive)
Cc1cc(O)c(C(=O)N[C@@H](C(=O)N[C@@H]2C(=O)N3C(C(=O)O)=C(CSc4nnnn4C)CS[C@H]23)c2ccc(O)cc2)cn1 [Cefpiramide] (20 µM) | 0 | 0.0131 | 0.61 | 0 | 0.829 (inactive) | 0.0275 (active) | 0.0434 (active) | 0.516 (inactive) | 0.981 (inactive) | 1.92 (active) | 1.08 (inactive) | 0.0464 (active)
NC[C@H]1O[C@H](O[C@H]2[C@H](O)[C@@H](O[C@H]3O[C@H](CO)[C@@H](O)[C@H](N)[C@H]3O)[C@H](N)C[C@@H]2N)[C@H](N)[C@@H](O)[C@@H]1O [Kanamycin B] (20 µM) | 1.05 | 0.89 | 0.765 | 0.976 | 0.723 (active) | 0.998 (inactive) | 0.923 (inactive) | 0.882 (inactive) | 1 (inactive) | 1.08 (inactive) | 0.978 (inactive) | 0.945 (inactive)
COc1nc(N)nc2c1ncn2[C@@H]1O[C@H](CO)[C@@H](O)[C@@H]1O [Nelarabine] (20 µM) | 1.13 | 0.973 | 0.999 | 0.914 | 1.08 (inactive) | 0.945 (inactive) | 1.03 (inactive) | 1.01 (inactive) | 1.01 (inactive) | 0.989 (inactive) | 0.978 (inactive) | 1.03 (inactive)
CN(C)CCN(Cc1ccccc1)c1ccccn1 [Tripelennamine hydrochloride] (20 µM) | 1.03 | 0.99 | 1.02 | 0.946 | 0.957 (inactive) | 1.01 (inactive) | 1.02 (inactive) | 0.85 (inactive) | 1.01 (inactive) | 1.38 (active) | 1 (inactive) | 1.03 (inactive)
CCc1nn(CCCN2CCN(c3cccc(Cl)c3)CC2)c(=O)n1CCOc1ccccc1 [Nefazodone hydrochloride] (20 µM) | 1.05 | 1.01 | 1.17 | 0.822 | 0.853 (inactive) | 0.922 (inactive) | 0.793 (active) | 0.996 (inactive) | 0.996 (inactive) | 1.03 (inactive) | 1.03 (inactive) | 0.824 (inactive)
CN(Cc1cc(Br)cc(Br)c1N)C1CCCCC1 [Bromhexine hydrochloride] (20 µM) | 0.942 | 0.985 | 0.971 | 0.937 | 1.06 (inactive) | 1.05 (inactive) | 1 (inactive) | 1 (inactive) | 1.03 (inactive) | 1.06 (inactive) | 0.991 (inactive) | 1.07 (inactive)
CC(C(=O)O)c1ccc(N2CC=CC2)c(Cl)c1 (centres undefined) [Pirprofen] (20 µM) | 1.03 | 1.01 | 0.978 | 0.973 | 1.04 (inactive) | 0.987 (inactive) | 1.06 (inactive) | 1.04 (inactive) | 0.957 (inactive) | 0.95 (inactive) | 0.981 (inactive) | 1.15 (inactive)
Cc1ccccc1OCC(O)CO (centres undefined) [Mephenesin] (20 µM) | 0.974 | 1.12 | 1.02 | 0.982 | 1.01 (inactive) | 1.02 (inactive) | 1.04 (inactive) | 1.13 (inactive) | 1 (inactive) | 0.927 (inactive) | 1 (inactive) | 1.06 (inactive)
COc1cc2nc(N(C)CCCNC(=O)C3CCCO3)nc(N)c2cc1OC (centres undefined) [Alfuzosin hydrochloride] (20 µM) | 0.976 | 1.01 | 1.01 | 1.31 | 0.953 (inactive) | 1 (inactive) | 1.04 (inactive) | 0.976 (inactive) | 0.99 (inactive) | 1.01 (inactive) | 1.04 (inactive) | 1.04 (inactive)
